Test results: PubChem BioAssay (NCI)
About 83,000 compounds went through this panel and 20% of them were active in at least one assay; those are over-represented in the sample as a whole.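 Compound tested at a single concentration for 48 hours in 96-well plates; a percent growth value below 10 was scored as active.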 Unmarked numbers belong to inactive results. The source made the active and inactive calls.

Legend:
Test in all cases: NCI-60 one-dose screen, 48 h (100 = growth as untreated, 0 = no growth, -100 = all killed)
[1] = tested on: SR leukemia; details: 10 µM unless noted
[2] = tested on: RPMI-8226 leukemia; details: 10 µM
[3] = tested on: OVCAR-8 ovarian; details: 10 µM unless noted
[4] = tested on: OVCAR-4 ovarian; details: 10 µM unless noted
[5] = tested on: SK-OV-3 ovarian; details: 10 µM
[6] = tested on: IGROV1 ovarian; details: 10 µM unless noted
[7] = tested on: OVCAR-3 ovarian; details: 10 µM unless noted
[8] = tested on: HS 578T breast; details: 10 µM unless noted
[9] = tested on: NCI/ADR-RES ovarian; details: 10 µM unless noted
[10] = tested on: T-47D breast; details: 10 µM
[11] = tested on: BT-549 breast; details: 10 µM unless noted
[12] = tested on: MDA-MB-435 melanoma; details: 10 µM unless noted
[13] = tested on: SW-620 colon; details: 10 µM unless noted
[14] = tested on: MCF7 breast; details: 10 µM unless noted
[15] = tested on: HCT-116 colon; details: 10 µM unless noted
[16] = tested on: HCC-2998 colon; details: 10 µM unless noted
[17] = tested on: KM12 colon; details: 10 µM unless noted
[18] = tested on: OVCAR-5 ovarian; details: 10 µM unless noted

| SMILES | growth [1] | growth [2] | growth [3] | growth [4] [%] | growth [5] | growth [6] | growth [7] | growth [8] | growth [9] | growth [10] [%] | growth [11] | growth [12] | growth [13] | growth [14] [%] | growth [15] | growth [16] [%] | growth [17] | growth [18] [%] |
| --- | --- | --- | --- | --- | --- | --- | --- | --- | --- | --- | --- | --- | --- | --- | --- | --- | --- | --- |
| CN(C)C(=S)SCN1C(=O)c2ccc([N+](=O)[O-])cc2S1(=O)=O | 75.8% | 116% | 98.5% | 103 | 107% | 104% | 99.3% | 93% | 96.4% | 102 | 80.8% | 101% | 90.1% | 97.4 | 95.7% | 102 | 96.1% |  |
| Cc1nc(NC(=O)COc2cccc(/C=C3\COc4ccccc4C3=O)c2)sc1C | -69.5% (active) | -74.2% (active) | 7.04% (active) | 55.1 | 92.2% |  | -83.3% (active) | -33.7% (active) |  | 53.2 | -68.5% (active) | -44.5% (active) | -100% (active) |  | -88.4% (active) |  | -92.4% (active) |  |
| O=C(N/N=C/c1ccc(F)cc1)c1[nH]c2ccc(I)cc2c1-c1ccccc1 | 114% | 22% | 45.5% | 37.2 | -1.53% (active) | 23.8% | 5.48% (active) | 51.8% |  | 48.4 | 20.1% | -24% (active) | 33.3% | 14.3 | 14.8% |  | 5.42% (active) |  |
| NS(=O)(=O)c1ccc(C(=O)N/N=C(\CS(=O)(=O)c2ccccc2)c2cc3cc(Br)ccc3o2)cc1 | 127% | 98.3% | 75.2% |  |  | 92.5% | 94.5% | 80.7% |  | 88.1 | 101% | 73% | 94.6% | 72.3 | 90.5% | 94.2 | 85.6% | 99.8 |
| COc1cc(C2CC(=O)Nc3c2ccc2ccccc32)cc(Br)c1OC (centres undefined) | -6.32% (active) | -13.1% (active) | 27.7% | 41 | 2.95% (active) | 32.4% | -26.3% (active) | 14% | -10.7% (active) | 51.2 | 10.9% | -55.5% (active) | 20% |  | 11.2% |  | 16.2% |  |
| COc1ccc(-c2c3c(N)c4c(nc3nc3c2c(C)nn3-c2ccccc2)CCCC4)cc1 | -25.8% (active) | -37.5% (active) | 83.1% | 45.1 | 103% | 90.1% | 88.8% | 92.5% |  | 84 | 106% | 77.5% | 68.2% | 58.5 | 31.8% | 100 | 89.6% |  |
| Cc1nn2c(-c3nc4ccc(Cl)cc4[nH]3)c(-c3ccc(F)cc3)nc2s1 | 72% | 77.6% | 87.7% | 115 | 107% |  | 110% |  | 96.4% | 91.2 | 102% | 99.7% | 91.2% | 81.2 | 86.3% | 99.2 | 89.4% |  |
| CC(C)(C)CC(C)(C)N(CSc1ccc(Cl)cc1)CSc1ccc(Cl)cc1 | -32.7% (active) | -25% (active) | 44.6% | 50.1 | 71% | 2.44% (active) | 41.4% | 66.6% | 45.6% | 63.2 | -52.4% (active) | 46.3% | 35.9% | 31.4 | 25.5% | 65.3 |  |  |
| O=C(c1cnn2c1NC(c1ccc(F)cc1)C2)N1CCCCC1 (centres undefined) | 107% | 103% | 106% |  |  | 103% | 106% | 99.8% | 109% |  | 110% | 94.8% | 102% | 93.2 | 98.2% | 113 | 106% | 102 |
| O=c1nc(NO)[nH]c(=O)n1Cc1ccccc1 | 107% | 104% | 104% | 97 | 99.3% | 106% | 120% | 100% | 105% | 92.8 | 103% | 101% | 108% | 98.9 | 105% | 106 | 105% |  |
